Screening results deposited in PubChem by several laboratories.
Pyk2 oligo antag: Pyk2 (human) oligomerization antagonism; Q14289; Q293 cells, Pyk2 FERM NanoBiT luminescence; stronger effect = lower value; z-score (the deposit names both 25 µM and 10 µM); actives 0.83% (n = 99,000); AID 1347419;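 active = Z-score of -3 or lower, scaled per plate to the spread of control and sample wells; inactive = z-score above -3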;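 also: negative z-score means lost luminescence so less FERM oligomerization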
Target sequence (Q14289 whole entry, looked up): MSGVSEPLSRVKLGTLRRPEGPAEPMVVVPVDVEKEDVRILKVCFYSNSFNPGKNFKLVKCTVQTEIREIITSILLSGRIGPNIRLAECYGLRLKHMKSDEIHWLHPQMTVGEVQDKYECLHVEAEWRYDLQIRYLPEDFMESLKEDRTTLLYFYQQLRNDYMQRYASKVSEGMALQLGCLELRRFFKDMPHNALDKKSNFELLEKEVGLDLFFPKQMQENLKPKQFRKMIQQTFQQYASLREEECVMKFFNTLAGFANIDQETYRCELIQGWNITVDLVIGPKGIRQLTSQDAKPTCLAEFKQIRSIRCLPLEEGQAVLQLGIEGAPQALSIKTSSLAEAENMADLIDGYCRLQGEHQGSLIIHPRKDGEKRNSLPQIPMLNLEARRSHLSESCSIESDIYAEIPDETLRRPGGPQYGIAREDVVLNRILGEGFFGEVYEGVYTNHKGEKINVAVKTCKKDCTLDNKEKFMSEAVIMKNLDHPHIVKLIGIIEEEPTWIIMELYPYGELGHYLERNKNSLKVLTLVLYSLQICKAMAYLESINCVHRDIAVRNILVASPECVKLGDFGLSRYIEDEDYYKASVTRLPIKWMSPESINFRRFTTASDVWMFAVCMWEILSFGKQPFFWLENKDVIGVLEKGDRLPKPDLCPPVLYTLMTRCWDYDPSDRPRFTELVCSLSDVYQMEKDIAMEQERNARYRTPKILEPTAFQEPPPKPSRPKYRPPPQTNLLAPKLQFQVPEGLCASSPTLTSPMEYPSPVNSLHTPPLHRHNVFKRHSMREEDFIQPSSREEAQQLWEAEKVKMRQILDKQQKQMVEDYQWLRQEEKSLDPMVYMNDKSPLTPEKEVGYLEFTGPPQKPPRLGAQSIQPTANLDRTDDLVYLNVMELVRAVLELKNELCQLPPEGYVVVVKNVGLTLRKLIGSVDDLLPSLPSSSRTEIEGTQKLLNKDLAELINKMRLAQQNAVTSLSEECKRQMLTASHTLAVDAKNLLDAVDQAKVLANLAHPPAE
CYP2C9 act: increases human cytochrome P450 2C9 activity. actives 1.4% (n = 96,000). AID 1024. recombinant CYP2C9, luciferin-H conversion, luminescence; stronger effect = higher value; factor 1 = untreated enzyme, 0 = blocked. activation factor at 5 µM;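 active = activation factor of 2 or more for CYP2C9 at a 5 µM dose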;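 also: 0 = sulfaphenazole-blocked wells and 1 = vehicle-only wells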
CYP2C19 activ: activators of human cytochrome P450 2C19 | P33261 | recombinant CYP2C19, luciferin-H EGE luminescence; stronger effect = higher value; 0 = fully inhibited enzyme, 1 = untreated enzyme | activation factor at 5 µM | 96,000 tested, under 10 active | AID 1025;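 active = activation factor of at least 2 at 5 µM in the primary screen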;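 also: 0 = wells with 2.5 mM tranylcypromine and 1 = vehicle-only wells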
Cav3 T inh: blocks human Cav3.2 T-type calcium channel; O95180; Cav3.2-expressing cells, Fluo-4 calcium fluorescence FDSS; stronger effect = lower value; B-score at 10 µM; actives 4% (n = 100,000);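 active = single-dose well whose peak fluorescence ratio is a statistical outlier from its plate by either plate-standardised score or position-corrected B-score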
CYP2C9 inhib: human CYP2C9 inhibition. P11712. CYP2C9 Supersomes, luciferin-H conversion, luminescence. inhibition, % at 5 µM. actives 20% (n = 96,000). AID 777;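 active = blocking of liver enzyme CYP2C9 beyond about 50% at 5 µM, limit read from the data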
CYP2C19 inhib: blocks human cytochrome P450 2C19; P33261; CYP2C19 Supersomes, luciferin-H EGE luminescence, 30 min; inhibition, % at 5 µM; actives 21% (n = 96,000); AID 778;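 active = CYP2C19 inhibition above a set limit at 5 µM in the primary screen, cut at about 50% in these data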;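 also: plate controls were negative control wells for no effect and 2.5 mM tranylcypromine positive control for full effect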
* marks the source's active call; other numbers are inactive results; · = not tested or not shown. Shown are actives, neighbours in structure and some others; about 27% of the full set was active somewhere.

SMILES	Pyk2 oligo antag	CYP2C9 act	CYP2C19 activ	Cav3 T inh	CYP2C9 inhib	CYP2C19 inhib
C=CCN(C/C(=N\O)c1sc(C(=O)OCC)nc1C)c1cccc(Br)c1	·	·	·	-3.2	·	·
C=CCn1c(C)cc(C(=O)CSc2n[nH]c(N)n2)c1C	0.38	2.6*	0.7	-0.0952	-157.0	26.5
Oc1ccc(Br)cc1-c1cc(-c2ccccc2F)[nH]n1	-0.26	0.7	0.8	-0.739	29.4	16.2
Cc1ccccc1Nc1nnc(SCC(=O)N(C)C2CCS(=O)(=O)C2)s1 (centres undefined)	1.07	·	·	·	·	·
CCCn1nc(NC(=O)c2ccncc2)c2cc3ccccc3nc21	-2.68	0.1	0.1	·	94.6*	92.6*
COc1ccc(-c2csc(NC(C)c3nc4cc(Cl)c(Cl)cc4n3CCCO)n2)cc1 (centres undefined)	·	·	·	-3.21	·	·
COc1cc(C)c(C)cc1S(=O)(=O)N1CCN(Cc2ccc3c(c2)OCO3)CC1	-1.16	1	0.4	-1.33	-2.2	61.9*
O=C(CSc1nnnn1C1CCCC1)c1ccc2c(c1)OCCO2	-0.88	0.7	0.8	-1.85	27.3	22.9
CC(C/C=N/NC(=O)COc1cc(Cl)ccc1Cl)c1ccccc1 (centres undefined)	0.9	0.9	0.3	-1.79	11.4	70.0*
Cc1nnc(SCc2cccc(CSc3nnc(C)s3)c2)s1	0.83	0.8	0.7	1	16.7	33.1
CC1(C)C(C=C(Cl)Cl)C1C(=O)N1CCN(c2ccccc2)CC1 (centres undefined)	-0.17	0.7	0.5	-4.93*	26.5	46.0
Cc1nn(C)c(=O)n1-c1ccc(Oc2ccccc2)cc1	0.1	0.1	0.8	1.34	91.4*	22.4
S=C(NCc1ccccc1)NCC1COc2ccccc2O1 (centres undefined)	-0.3	0.2	0.1	-4.53*	80.7*	93.1*
CCOC(=O)c1cnn(-c2ccccc2)c1-n1cccc1C(=O)C(=O)Nc1ccc(F)cc1	1.17	0.3	0.6	-4.25*	74.8*	39.1
CSC1=NCCN1C(=O)COc1ccc2ccccc2c1	·	0.7	0.1	-1.94	32.0	88.4*
COc1ccc(-c2nc(C#N)c(NCCc3ccccc3)o2)cc1	-1.29	·	·	-0.997	·	·
NC(=O)C1=NOC(CNc2ncc(C(F)(F)F)cc2Cl)C1 (centres undefined)	0.07	2.7*	0.9	0.0471	-171.0	10.0
O=c1c2cn[nH]c2[nH]c(=S)n1-c1ccccc1F	1.79	·	·	1.21	·	·
Cc1ccnc2c(N3C(=O)C4C5c6ccccc6C(c6ccccc65)C4C3=O)cccc12 (centres undefined)	-0.27	0.8	0.6	-3.7	20.5	38.2
Cc1noc(/C=C/N(C)C)c1S(=O)(=O)N1CCCC(C(=O)NCc2ccc(Cl)cc2)C1 (centres undefined)	-0.08	0.2	0.5	0.07	77.2*	49.7
CCN(CC)S(=O)(=O)c1ccc(C(=O)NCc2ccc(C)cc2)cc1	1.55	0.7	0.9	0.00581	27.3	13.5
Cc1cc(NC(=O)C(C)Oc2ccc(Cl)cc2Cl)n(-c2ccccc2)n1 (centres undefined)	-0.04	0.4	0.3	-3.51*	63.1*	74.9*
CCCCCCCCSc1nnc(CSc2nc3nc(C)cc(C)n3n2)o1	0.14	0.8	0.8	-1.21	21.0	15.7
O=C(NC1CSC/C1=N\O)c1ccccc1 (centres undefined)	0.4	0.9	0.9	0.282	5.5	12.9
CCCCCCOC(=O)CCn1[nH]c(=O)c2ccccc2c1=O	-0.87	0.5	0.4	-0.11	54.5*	56.2*
SMILES	Pyk2 oligo antag	CYP2C9 act	CYP2C19 activ	Cav3 T inh	CYP2C9 inhib	CYP2C19 inhib
COc1ccc(N2CCN(C(=O)CC34CC5CC(CC(C5)C3)C4)CC2)c([N+](=O)[O-])c1	-1.15	·	·	·	·	·
COc1ccc(NC(=O)CSc2nnc(-c3ccoc3C)n2CCc2ccccc2)cc1	-0.79	0.1	0.1	-2.73	89.2*	87.9*
Cc1nc2ccccc2nc1CSc1nnc(N)s1	0.36	1.2	0.5	0.0378	-24.2	53.7*
C=CCn1c(SCC(=O)Nc2cc(C)nn2-c2ccccc2)nnc1C1CCCCC1	1.04	0.6	0.3	1.26	42.3	66.2*
O=C(COc1ccc(-n2cnnn2)cc1)NCCc1ccc(F)cc1	0.74	0.9	1	-0.114	10.8	4.4
O=C(NNC(=O)c1cc(OCC(F)(F)F)ccc1OCC(F)(F)F)c1cccc(C(F)(F)F)c1	0.73	0.6	0.8	-8.97*	39.5	23.9
COCCNC(=O)Nc1ccc2nc(-c3cccs3)c(-c3cccs3)nc2c1	0.56	0.5	1	-2.36	51.9*	2.2
CCOC(=O)C(NC(=O)c1ccccc1OCC)(Nc1ncccn1)C(F)(F)F (centres undefined)	-2.36	0.9	0.7	-0.0468	10.7	30.2
CSc1nnc(-c2cc(C)on2)n1-c1ccccc1	0.3	·	·	·	·	·
CC12CCC(C(=O)NCc3ccc4c(c3)OCO4)(CC1=O)C2(C)C (centres undefined)	-0.06	1	0.5	0.356	3.1	47.3
Cn1nnnc1SCc1csc(Nc2ccccc2)n1	0.38	3.8*	0.8	1.21	-277.3	16.6
C=CCn1c(SCC(=O)Nc2ccc3c(c2)OCO3)nnc1-c1cc(Br)ccc1O	-1.62	0.2	0.5	-6.61*	82.3*	48.8
N#Cc1c(N)sc(=S)c2c1CCN(Cc1ccccc1)C2	·	0.3	0.3	-3.3	69.0*	74.3*
CN1C(=O)C(=O)N(CC(=O)N2CCc3ccccc32)C1=O	-0.13	0.9	0.9	0.114	10.5	9.7
CC(=O)Nc1ccc(OCC(O)Cn2c3ccccc3c3ccccc32)cc1 (centres undefined)	-2.24	·	·	·	·	·
COC(=O)COC(=O)c1ccc(Oc2nc(OC)nc(N(C)C)n2)cc1	-0.66	1.2	0.8	0.547	-19.6	20.7
COc1ccc(C2=NN(C(C#N)c3ccc(OC)c(OC)c3)C(c3ccccc3)C2)cc1 (centres undefined)	-0.6	0.3	0.6	-1.73	68.3*	41.5
CC(C)C(=O)Nc1nnn(C)n1	0.44	1	1	-0.0479	-1.1	-0.3
O=C(Nc1cc(C(F)(F)F)ccc1N1CCOCC1)c1ccccc1F	0.07	1.1	0.9	·	-6.7	8.2
CC(C)C1C(C#N)=C(N)Oc2n[nH]c(-c3ccc4ccccc4c3)c21 (centres undefined)	-2.17	0.8	0.9	-0.883	23.2	6.4
COc1cc(S(=O)(=O)N(Cc2ccco2)C2CCCC2)ccc1-n1cnnn1	0.03	0.3	0	-1.33	74.2*	98.4*
CCOC(=O)Cc1csc(NC(=O)COc2ccccc2OC)n1	0.61	0.7	0.8	1.07	26.5	22.1
O=C1C2C(C(=O)N1/N=C/c1cc(Br)cc([N+](=O)[O-])c1O)C1C=CC2C12CC2 (centres undefined)	-1.69	0.9	0.8	-5.96*	8.3	24.5
CN(C[C@@H](Cc1cccc2ccccc12)N(C[C@H](Cc1ccccc1)N(CCc1ccccc1)N=O)N=O)N=O	·	·	·	-0.993	·	·
Cc1ccc(C2CC(c3ccccc3OC(F)F)Nc3ncnn32)cc1 (centres undefined)	0.5	0.9	0.7	-0.0962	7.8	27.3
CCOC(=O)C(C)n1cnc2c(nnn2-c2cccc(Cl)c2)c1=O (centres undefined)	·	2*	1.1	-0.0356	-95.9	-6.7
Cc1[nH]nc2c1C(c1ccccc1F)NC2=O (centres undefined)	·	1.1	1	·	-6.2	-1.1
